Sampled rows, rich in hits. Any-hit rate of the full collection: about 21%.
SARS PLpro yeast = inhibitors of SARS-CoV papain-like protease in yeast; S. cerevisiae expressing SARS-CoV PLpro, growth rescue; Potency, µM (doses to about 32.9 µM), hits mostly activators; 0.19% of 330,000 active; note: nearly all actives have a fitted effect of over 55% in size
NS1 function inh = inhibitors of influenza NS1 protein function | 0.4% of 270,000 active | Potency, µM (top dose mostly 46.1 µM); note: actives are rising curves; nearly all actives have a fitted effect of over 50% in size
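Read-out: OD600 growth recovery of NS1-expressing budding yeast. Cells grown overnight at 30C in -URA glucose medium, washed, resuspended and diluted 1:100 in 2% galactose assay medium, pH 6.0. Same strain lacking NS1 served as positive control.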
Pf growth 48h = inhibits P. falciparum growth in the first generation, 48 h | P. falciparum luciferase growth in erythrocytes, 48 h | Potency, µM (titrated, usually from 28.7 µM), usual class: inhibitors | 5.9% of 310,000 active | AID 504832; active = well fitted inhibition curve with a large enough effect; inconclusive = small, poorly fitted or top-dose-only effect, or another doubt; inactive = no such curve, though single readings can be large or run the other way
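Compounds are pin-transferred into medium, infected erythrocytes (2% hematocrit, 0.1% parasitemia final) are added, and plates sit one parasite generation at 37 C in 5% CO2. Detection reagent is then added and luminescence measured.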
Shiga inhibitor = inhibitors of Shiga toxin in Vero cells | AID 2315 | inhibition, % at 38.7 µM | 9.2% of 290,000 active | Vero cells, Shiga toxin protein synthesis inhibition reporter; in the data active = inhibition mostly above about 28%, no sharp cut-off; inactive = mostly below about 43%
Cycloheximide cs = affects cycloheximide protein synthesis inhibition readout, counter-screen. cell reporter, cycloheximide protein synthesis inhibition counterscreen. max response, %. 12% of 300,000 active; in the data active = max response mostly above about 13%, no sharp cut-off; inactive = mostly below about 14%; note: read at 38.3 µM for the half of the compounds with a filed dose
Pf growth 96h = inhibits malaria parasite growth, 96 h; P. falciparum luciferase reporter growth, 96 h; Potency, µM (doses to about 28.7 µM), most hits filed as inhibitors; 6.9% of 320,000 active; AID 504834; active = well fitted inhibition curve with a large enough effect; inconclusive = small, poorly fitted or top-dose-only effect, or another doubt; inactive = no such curve, though single readings can be large or run the other way
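P. falciparum expressing integrated firefly luciferase grown in erythrocytes (2% hematocrit, 0.05% parasitemia final) with compounds for 96 hours at 37 C, 5% CO2. Growth inhibition read as loss of luminescence after adding luciferase detection reagent.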
Large screens that a line does not name were inactive. Unless noted, calls come from the whole dose curve.

Cc1c2ccccc2c(CSC(=N)N)c2ccccc12	none (no result: SARS PLpro yeast, Pf growth 48h, Shiga inhibitor, Cycloheximide cs, Pf growth 96h)
Cc1c(C)n(Cc2ccc(F)cc2)c2ccc(C(=O)NCCN3CCOCC3)cc12	none
CNc1ccccc1NC(=O)C1CCCN1C(=O)OCc1ccccc1 (stereo not drawn)	Pf growth 96h inconclusive
COc1cccc(NC(=O)c2cc3cccc(OC)c3o/c2=N\O)c1	Shiga inhibitor 109, Cycloheximide cs 81
COc1ccc(CCNC(=O)c2ccc(CNS(=O)(=O)c3cccc(Cl)c3)cc2)cc1OC	none
COc1ccc(-c2nnc(SCC(=O)c3ccc(O)cc3O)o2)cc1	Shiga inhibitor 33
Brc1cc2c(cc1COc1ccc(-c3nn[nH]n3)cc1)OCO2	Cycloheximide cs 30
Cc1ccc(N/C=C2/Sc3ccccc3NC2=O)cc1	Shiga inhibitor 70, Cycloheximide cs 45
O=C(c1ccco1)N1CCN(C(=O)c2cn(-c3ccccc3)nc2-c2ccccc2)CC1	none (no result: NS1 function inh, Shiga inhibitor, Cycloheximide cs)
Cc1ccc(C)c(NC(=O)CSc2nnc(CNC(=O)c3ccco3)n2C)c1	Pf growth 96h 2.1µM
Cc1ccc(NC(=O)COC(=O)c2ccc3c(c2)NC(=O)C2CCCN32)cc1 (stereo not drawn)	Pf growth 48h 10µM
COC(=O)C(Cc1ccccc1)NC(=O)c1cccc(S(=O)(=O)N(C)C)c1 (stereo not drawn)	none
Cc1ccc(C)c(OCC(=O)Nc2cc(C)on2)c1	Cycloheximide cs 22, Pf growth 96h inconclusive
CCOC(=O)/C(C#N)=C/c1ccc(N2CCN(C)CC2)cc1	Cycloheximide cs 29
CCN(CC)S(=O)(=O)c1ccc(C(=O)Nc2ccc(OCC(=O)N3CCOCC3)cc2)cc1	Pf growth 48h inconclusive, Pf growth 96h 0.37µM
CC(=O)Nc1ccc(S(=O)(=O)N(C)c2ccc(OCC(=O)OCC(=O)NCc3ccco3)cc2)cc1	none
Cc1cc(NCc2ccco2)nc2cc(O)ccc12	Pf growth 48h 3.29µM, Pf growth 96h 5.22µM
O=C(N[C@@H](Cc1ccccc1)C(=O)N1CCN(S(=O)(=O)c2ccccc2F)CC1)c1ccco1	none (no result: NS1 function inh, Pf growth 48h, Shiga inhibitor, Cycloheximide cs, Pf growth 96h)
CCCc1sc(N/N=C/c2ccccn2)nc1-c1ccc(F)cc1	Pf growth 48h 2.6µM, Shiga inhibitor 52, Cycloheximide cs 25
COc1ccc(-c2nnc(SCC(=O)c3ccc[nH]3)o2)cc1	SARS PLpro yeast inconclusive, Shiga inhibitor 151, Cycloheximide cs 36 (no result: Pf growth 96h)
O=C(CCn1cccc(C(F)(F)F)c1=O)Nc1cccc(C(F)(F)F)c1	none
COc1ccc(N2CCN(S(=O)(=O)c3ccc(OC)c(C(=O)N4CCOCC4)c3)CC2)cc1	none
O=C(CSc1ccc(Cl)cc1)Nc1ccccc1N1CCN(C(=O)c2ccccc2)CC1	Pf growth 48h inconclusive, Pf growth 96h inconclusive
O=C(COC(=O)C1(c2ccccc2)CC1)N1CCN(c2ccc(F)cc2)CC1	Pf growth 96h 10µM
Cc1ccc(OCCCCNC2CCCCC2)c(C)c1	Pf growth 48h inconclusive (no result: NS1 function inh)
Cc1oc(-c2cccc(Cl)c2)nc1CN1CCC(C(=O)NC2CC2)CC1	none
CC(=O)Nc1sc2c(c1C#N)CC(C)(C)NC2(C)C	none (no result: Pf growth 96h)
CC(C)(CNc1ccc(S(=O)(=O)C(F)(F)F)cc1[N+](=O)[O-])N1CCOCC1	Pf growth 48h inconclusive, Shiga inhibitor 30.6, Cycloheximide cs 35.4, Pf growth 96h inconclusive
O=C(Nc1ccccc1)C1Cc2ccccc2CN1C(=O)c1ccco1 (stereo not drawn)	Cycloheximide cs 57, Pf growth 96h inconclusive (no result: Pf growth 48h)
O=C(CSc1nnc(-c2ccc(O)cc2)n1Cc1ccco1)c1ccccc1	none (no result: Pf growth 48h)
Cc1ccc(S(=O)(=O)C(CNC(=O)C(C)C)c2cccs2)cc1 (stereo not drawn)	none
O=C1CCCC2=C1C(c1ccccc1O)C1=C(CCCC1=O)O2	SARS PLpro yeast inconclusive, Pf growth 96h 8.3µM (no result: Pf growth 48h)
NC(=O)c1ccccc1N/C=C/C(=O)c1cccs1	SARS PLpro yeast inconclusive, Shiga inhibitor 45.5, Cycloheximide cs 44.3
CC(NC(=O)COC(=O)CCc1ccccc1)c1ccccc1 (stereo not drawn)	none
O=C(NC(Nc1ccccn1)C(Cl)(Cl)Cl)c1ccccc1 (stereo not drawn)	none
